Data on 17 compounds can be found in PubChem BioAssay.

Values without a mark were called inactive.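 How the source made its calls: active means inhibition at or above 50% relative to wild type and mutant plate controls; inactive means inhibition below 50%.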

The experiment in a line: loss of swimming-algae plug formation – whole organism, Chlamydomonas reinhardtii, WT vs cilia-less mutant, absorbance, 96-well, primary screen (AID 463189).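 Further: 0% = wild type cc124 cells in DMSO and 100% = ciliumless bld1 mutant cells.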 The settings on record: Chlamydomonas reinhardtii gravitaxis, OD600 absorbance, 2 days; at 10 µM; stronger effect = higher value.
In general, inhibition refers to the change of the read-out against control, counted positive when it falls. With `Nc1nc(OCc2ccccc2)c2[nH]cnc2n1`, the inhibition was 0.83%.
The same measure for `CNCCC(Oc1ccccc1OC)c1ccccc1` (configuration not stated): 13.4%.
Under `CN(C)c1cc2c(Nc3ccc4c(cnn4Cc4ccccc4)c3)ncnc2cn1` stands 2.93%; under `C[C@]12CC[C@@H]3c4ccc(O)cc4CC[C@H]3[C@@H]1CC[C@@H]2O`, 5.14%; under `NC(=Nc1ccccc1)NC(=O)c1nc(Cl)c(N)nc1N`, -0.27%.
Under `N#C/C(=C\c1ccc(O)c(O)c1)C(=O)Nc1ccccc1` stands 5.13%.
In the case of `NC1CCN(O)C1=O` (configuration not stated), the inhibition is 2.51%.
The same measure for `CN1C2CCC1CC(OC(=O)c1c[nH]c3ccccc13)C2` (configuration not stated): 11.2%.
The same measure for `Nc1ccc(CCNc2ncnc3c2ncn3C2OC(CO)C(O)C2O)cc1` (configuration not stated): 3.12%; for `CC(C)NCC(O)c1cc(O)cc(O)c1` (configuration not stated): 11.3%; for `O=C(O)CNC(=O)C(CS)Cc1ccccc1` (configuration not stated): -0.967%.
`CC[C@H](C)C(=O)O[C@H]1CCC=C2C=C[C@H](C)[C@H](CC[C@@H]3C[C@@H](O)CC(=O)O3)[C@H]21`: the inhibition is 9.46%.
The same measure for `NO`: -14.1%.
The same measure for `CCN1CCC[C@H]1CNC(=O)c1c(OC)ccc(I)c1O`: 9.9%.
The same measure for `CCn1cc(C(=O)O)c(=O)c2cc3c(cc21)OCO3`: 1.71%.
On to `CN1CCN(C2Cc3ccccc3Sc3ccc(Cl)cc32)CC1` (configuration not stated), for which the inhibition is 30.5%.
As for `C=Cc1c(C)c2cc3[nH]c(cc4nc(cc5nc(cc1[nH]2)C(C)=C5CCC(=O)O)C(CCC(=O)O)=C4C)c(C)c3C=C`, the inhibition was 9.54%.
